Calls of active or inactive are those of the source. Unless noted, how the calls were made is not given here.
Key:
[1] = kinase inhibitors against Plasmodium liver-stage infection, cell-based, known kinase inhibitor set, luminescence, hepatoma host viability (AID 624392); conditions: Plasmodium liver stage in hepatoma cells, luciferase luminescence, concentration not given here; liver cell % of control: measured here: host liver cell viability; parasite % of control: stronger effect = lower value;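 further: infected cells incubated roughly two days before readout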
[2] = modulators of glucocorticoid suppression of NF-kB, cell-based, luciferase, IL-1B stimulus, dexamethasone (AID 624486); conditions: NF-kB luciferase reporter, IL-1B + dexamethasone, luminescence; percent of negative control (+Dex): actives lie on both sides, concentration not given here; z-score: measured here: IL-1B alone, no Dex;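 on percent of negative control (+Dex): 100% = mean signal of vehicle control wells on the plate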
[3] = kinase inhibitors altering Pseudomonas killing of worms, whole organism (AID 651566);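 further: tested at 14 µM; sign flipped so higher z means a lower ratio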; conditions: C. elegans killed by P. aeruginosa, survival ratio
[4] = activators of macrophage pro-inflammatory response, cell-based, murine, luminescence (AID 652131); conditions: murine macrophage pro-inflammatory reporter, stronger effect = higher value
[5] = molecular target: Cellular tumor antigen p53 (Homo sapiens) (UniProt P04637); assay: kinase inhibitors altering GFP-p53 stability in HPV16-positive cells, imaging, known kinase inhibitor set, EGFP/DsRed ratio (AID 1053116); conditions: stronger effect = higher value; EGFP object count: measured here: GFP-p53 positive objects count;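 further: cells exposed to compounds for 24 h at 37 °C before reading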
[6] = IRF3 reporter activation in THP-1 macrophages, cell-based, PMA-stimulated THP-1, luminescence (AID 1053176); conditions: PMA-differentiated THP-1, IRF3 reporter luminescence; stronger effect = higher value
[7] = survival rescue of mitochondrial mutant cells in low glucose, primary screen, MELAS cybrids, Rieske KO mouse fibroblasts, CellTiter-Glo (AID 1508586;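 active means mean z-score across replicates of 1.96 or higher in either the MELAS or the Rieske mutant cell line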;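 further: z relative to plate mean and SD of compound and empty wells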)
[8] = MELAS cybrid survival, CellTiter-Glo 48 h, stronger effect = higher value
[9] = Rieske KO mouse fibroblast survival, CellTiter-Glo 72 h

Sequence of Cellular tumor antigen p53 (Homo sapiens) (P04637 whole entry, looked up): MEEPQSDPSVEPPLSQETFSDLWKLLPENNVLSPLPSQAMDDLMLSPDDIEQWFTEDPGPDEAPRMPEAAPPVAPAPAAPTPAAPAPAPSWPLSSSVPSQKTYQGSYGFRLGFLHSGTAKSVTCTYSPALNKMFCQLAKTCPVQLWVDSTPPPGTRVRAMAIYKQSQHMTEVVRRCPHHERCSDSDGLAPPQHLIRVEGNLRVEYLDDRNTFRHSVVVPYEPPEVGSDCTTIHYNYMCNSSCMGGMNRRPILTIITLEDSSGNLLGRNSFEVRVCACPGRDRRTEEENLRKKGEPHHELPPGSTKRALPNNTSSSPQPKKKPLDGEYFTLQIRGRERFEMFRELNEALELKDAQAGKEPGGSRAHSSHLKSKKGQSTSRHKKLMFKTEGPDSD

Structure (SMILES)	liver cell % of control [1] [%]	parasite % of control [1]	percent of negative control (+Dex) [2]	z-score [2]	z-score [3]	z-score [4]	EGFP object count [5]	EGFP/DsRed ratio [5]	fraction signal [6]	z-score [7, 8]	z-score [7, 9]
NS(=O)(=O)c1ccc(Nc2ncc(-c3ccccc3)o2)cc1	108	123% (inactive)	117% (inactive)	0.745	-0.98 (inactive)	0.209 (inactive)	3.5	0.0759 (inactive)	-0.0035 (inactive)	1.06 (inactive)	-0.0466
CCN1CCC(C(=O)NC2NNC3NNC(c4cccc(F)c4F)CC32)CC1 (stereo not given)	73.6	144% (inactive)	114% (inactive)	-0.315	-0.46 (inactive)	2.7 (inactive)	15	0.326 (inactive)	-0.002 (inactive)	-0.831 (inactive)	-0.194
Cn1c(-c2nonc2N)nc2cnccc21	87.4	106% (inactive)	70.5% (inactive)	-2.13	-0.36 (inactive)	-0.113 (inactive)	4.5	0.0787 (inactive)	-0.0065 (inactive)	-0.058 (inactive)	-0.308
O=S(=O)(CCOCc1ccc(-c2ccc3ncnc(Nc4ccc(OCc5cccc(F)c5)c(Cl)c4)c3c2)o1)c1ccccc1	105	111% (inactive)	78% (inactive)	-1.27	-1.41 (inactive)	-0.482 (inactive)	2	0.0356 (inactive)	-0.003 (inactive)	-0.647 (inactive)	-0.248
NS(=O)(=O)c1ccc(N=Nc2c(O)[nH]c3cccc(CCc4ccncc4)c23)cc1	87.4	102% (inactive)	92.5% (inactive)	-0.56	-0.35 (inactive)	4.97 (inactive)	4	0.0896 (inactive)	-0.003 (inactive)	-0.234 (inactive)	-0.178
CN(C)C(=O)O[C@H]1CN[C@H](C#Cc2cc3ncnc(Nc4ccc(OCc5cccc(F)c5)c(Cl)c4)c3s2)C1	97.6	127% (inactive)	92% (inactive)	-0.215	0.225 (inactive)	-0.738 (inactive)	2	0.131 (inactive)	0.001 (inactive)	-0.153 (inactive)	-0.193
COc1ccccc1Nc1ncc(-c2ccccc2)o1	121	132% (inactive)	243% (active)	9.37	-1.29 (inactive)	5.36 (inactive)	8.5	0.173 (inactive)	0.001 (inactive)	0.853 (inactive)	-0.618
COc1cccc(-n2nc(C)c3c(N/N=C(\C)c4ccncc4)ncnc32)c1	114	124% (inactive)	100% (inactive)	0.765	0.74 (inactive)	-0.201 (inactive)	2	0.0826 (inactive)	-0.0005 (inactive)	-0.775 (inactive)	-0.494
O=C(Nc1n[nH]c2nc(-c3ccco3)ccc12)C1CC1	201	24% (inactive)	104% (inactive)	-0.105	-0.7 (inactive)	0.373 (inactive)	2	0.0203 (inactive)	-0.008 (inactive)	-0.235 (inactive)	-0.343
CCCNc1cccc(-n2ncc3c(N/N=C/c4ccncc4)ncnc32)c1	95.8	39.7% (inactive)	90% (inactive)	-0.38	0.37 (inactive)	-1.11 (inactive)	8.5	0.328 (inactive)	-0.005 (inactive)	1.12 (inactive)	-0.108
O=C(Nc1n[nH]c2cc(-c3ccc(F)cc3)ccc12)C1CC1	152	140% (inactive)	115% (inactive)	1.05	0.27 (inactive)	0.642 (inactive)	3	0.145 (inactive)	-0.001 (inactive)	-1.18 (inactive)	-0.329
O=C1NC(=O)C(N2CCc3ccccc32)=C1c1ccc(Cl)cc1	86.6	138% (inactive)	74% (inactive)	-1.47	-1.35 (inactive)	-0.315 (inactive)	4	0.106 (inactive)	-0.0285 (inactive)	-0.729 (inactive)	0.357
NS(=O)(=O)c1ccc(N=Nc2c(O)[nH]c3ccc(C(=O)NCc4ccncc4)cc23)cc1	77.7	86.4% (inactive)	95% (inactive)	-0.595	-0.105 (inactive)	0.051 (inactive)	8	0.126 (inactive)	-0.001 (inactive)	-0.207 (inactive)	-0.126
O=C(Nc1ccc(Oc2ccc3nc(NC(=O)c4ccccc4)[nH]c3c2)cc1)Nc1cc(C(F)(F)F)ccc1F	151	113% (inactive)	102% (inactive)	0.635	-0.485 (inactive)	-1.71 (inactive)	2.5	0.0378 (inactive)	-0.006 (inactive)	8.17 (active)	1.84
Cc1cc(O)cc(C)c1/C=C/c1cncc(C(=O)OC(C)(C)C)c1	60.8	116% (inactive)	100% (inactive)	0.33	0.75 (inactive)	-0.067 (inactive)	34.5	0.559 (inactive)	0.0035 (inactive)	0.119 (inactive)	-0.153

— PubChem BioAssay
